Laboratory results taken from PubChem BioAssay AID463173 (ICCB-Longwood Screening Facility, Harvard Medical School, 2010).
In all, about 52,000 compounds went through this assay and about 4,300 (8.3%) were called active. The full list was thinned out, with actives kept by preference. Values without a mark were called inactive. Rule as the data show it: active = survival mostly below about 52% (no sharp cut-off); inactive = mostly above about 56%.

tested on: DeltatarO mutant; test: S. aureus survival, RN4220 and DeltatarO strains – OD600, teichoic acid synthesis inhibitors, primary screen (AID 463173); settings: S. aureus RN4220 wild type/DeltatarO growth, OD600, 18 h, hits give low values, screened at 18.75 µg/mL (by protocol)

Row | Compound | survival
1 | CCCNc1nc2c(c(=O)n(C)c(=O)n2C)n1CC(O)COc1ccccc1 (stereo not drawn) | 62%
2 | COc1ccccc1N1CCN(c2cc(C)nc3nncn23)CC1 | 81%
3 | COc1ccc2c(c1)c1c(c(=O)n(-c3ccc(OC)c(OC)c3)c(=O)n1Cc1ccc(C)cc1)n2C | 73%
4 | Cc1cc(-c2ccc(C)c(S(=O)(=O)N(C)c3ccc(C)c(C)c3)c2)on1 | 86%
5 | CCOc1ccc(-n2c(-c3ccc(C)cc3)nc3c(cnn3-c3ccccc3)c2=O)cc1 | 42% (active)
6 | CCN(c1ccccc1)S(=O)(=O)c1nnc(NC(=O)COc2ccccc2F)s1 | 31% (active)
7 | O=C(CCC1N=C2c3ccccc3N=C(SCc3ccc(Cl)cc3)N2C1=O)N1CCN(c2ccccc2)CC1 (stereo not drawn) | 91%
8 | COc1cccc(CNC(=O)c2cc3c(s2)-c2ccccc2OC3)c1 | 42% (active)
9 | CC1CCCCN1Cc1c(O)ccc2c(=O)c(-c3ccccc3Cl)c(C(F)(F)F)oc12 (stereo not drawn) | 55%
10 | O=C(CSc1ncc(-c2ccccc2)[nH]1)Nc1ccccc1 | 64%
11 | CCc1nn(CCCC(=O)N2CCN(c3ccc(OC)cc3)CC2)c(=O)c2cc3occc3n12 | 87%
12 | CCOC(=O)Cc1c(C)nc2c(-c3ccc(OC)c(OC)c3)c(C)nn2c1C | 82%
13 | COc1cc(C2N=C(N)Nc3nc4ccccc4n32)ccc1OCCC(C)C (stereo not drawn) | 68%
14 | Cc1ccc(OCC(=O)NCC(=O)OCc2cc(=O)n3nc(C(C)C)sc3n2)cc1 | 97%
15 | CCc1ccc(NC(=O)CSC2=Nc3ccccc3C3=NC(CCC(=O)NCCc4ccccc4)C(=O)N23)cc1 (stereo not drawn) | 81%
16 | COC(=O)Cn1c(C(=O)OC)cc2c1ccn2-c1ccc(F)cc1 | 93%
17 | Cc1ccc(C)c(N2CCN(c3nc4ccccc4n4c(C)nnc34)CC2)c1 | 77%
18 | COc1ccc(CC(=O)Nc2sc3c(c2C(=O)Nc2ccccc2)CCCCC3)cc1 | 68%
19 | O=C(Cn1c(=O)nc(-c2ccccc2)c2cc(Cl)ccc21)Nc1ccc(F)c(Cl)c1 | 75%
20 | Cc1cc(C)c2nc(C)cc(Nc3cccc(C(=O)O)c3)c2c1 | 70%
21 | CC(C)c1ccc(N2C(=O)N(Cc3ccccc3Cl)c3ccccc3S2(=O)=O)cc1 | 86%
22 | COc1ccc(Br)c2c1-c1nc(NC(=O)c3ccccc3SC)sc1C2 | 105%
23 | Cc1ccc(-c2nc(S(=O)(=O)c3ccc(C)cc3)c(N3CCN(c4ccccc4)CC3)o2)cc1 | 97%
24 | COc1ccc(NC(=O)CC2C(=O)N(c3ccc(C)cc3)C(=O)N2CCc2ccccc2)cc1 (stereo not drawn) | 62%

Row | Compound | survival
25 | CCOCCCNC(=O)CN1C(=O)COc2ccc(S(=O)(=O)N3CCCCCC3)cc21 | 81%
26 | CCc1cc(=O)oc2c(C)c3c(cc12)CN(CCc1ccccc1)CO3 | 71%
27 | Cc1ccccc1C(=O)Nc1nnc(S(=O)(=O)N2CCCCCC2)s1 | 47% (active)
28 | COc1ccccc1N(CC(=O)Nc1ccccc1C(F)(F)F)S(=O)(=O)c1ccc(C)cc1 | 64%
29 | O=C(COc1ccc(Cl)cc1)OCc1cc(=O)n2nc(-c3cccs3)sc2n1 | -4% (active)
30 | CCOC(=O)c1ccc(N2C(=O)c3n[nH]c(-c4ccco4)c3C2c2cccc(O)c2)cc1 (stereo not drawn) | -8% (active)
31 | Cc1ccccc1OCC(=O)Nc1nnc(S(=O)(=O)N2CCCCCC2)s1 | 73%
32 | Cc1cccc(N2CCN(c3ccc(NC(=O)c4ccccc4)cc3C(=O)O)CC2C)c1 (stereo not drawn) | 81%
33 | Cc1cccc(NC(=O)C2CCN(S(=O)(=O)c3ccc(F)cc3)CC2)c1C | 60%
34 | CCOC(=O)C1=C(CS(=O)(=O)c2cccc(C(F)(F)F)c2)NC(=O)NC1c1cccc(OC)c1 (stereo not drawn) | 48%
35 | COc1ccc(C)cc1N(C)C(=O)CCc1nc(-c2ccccc2F)no1 | 45%
36 | Cc1cc(C)cc(-n2c(SCC(N)=O)nc3c(oc4ccccc43)c2=O)c1 | 97%
37 | CCCCC(=O)OC1=C(C(=O)c2ccccc2)N(CCC)S(=O)(=O)c2ccccc21 | 18% (active)
38 | CCN(CC)CCCNC(=O)C(=O)Nc1ccc2nc3n(c(=O)c2c1)CCCCC3 | 91%
39 | Cc1ccc(S(=O)(=O)c2nc(-c3ccc(F)cc3)oc2SCC(=O)NC2CCCCC2)cc1 | 149%
40 | CCOC(=O)c1cc(-c2ccccc2)n(-c2cccc(C(=O)Nc3cc(OC)cc(OC)c3)c2)c1C | 81%
41 | CCc1ccc(C(=O)c2cn(CC(=O)Nc3ccc4c(c3)OCCO4)c3ccc(C)cc3c2=O)cc1 | 57% (active)
42 | Cc1cc(C)c2oc(-c3cccc(NC(=O)c4cc5ccccc5o4)c3)nc2c1 | 36% (active)
43 | CCC(=O)Oc1c(Sc2ccc(C)cc2)c(C)nn1-c1ccccc1 | 71%
44 | N#Cc1cc2c(cc1C#N)Oc1ccccc1O2 | 103%
45 | O=C(NCc1ccc2c(c1)CCN2C(=O)c1ccc(F)cc1)c1cc2ccccc2[nH]1 | 97%
46 | CCOc1ccccc1CNC(=O)c1cccc(NC(=O)c2nsc3ccccc23)c1 | 88%
47 | Cc1cccc(-n2nnc(-c3nc(-c4cccs4)no3)c2N)c1C | 60%
48 | CCOc1ccc(CNC(=O)CCC(=O)N2Cc3ccccc3Oc3ncccc32)cc1 | 32% (active)

Row | Compound | survival
49 | CCOC(=O)c1cnc2c(Cl)cc(Cl)cc2c1Nc1cc(C(=O)O)ccc1C | 60%
50 | COc1ccc(N2CCN(c3csc4ccccc4c3=O)CC2)cc1 | 81%
51 | Cc1cc2nn(-c3ccccc3)nc2cc1NC(=O)Cc1ccc(Cl)cc1 | 89%
52 | CCN1/C(=C\C(=O)C2CC2)Sc2ccccc21 | 81%
53 | CCCCNC(=O)CSC1=Nc2ccccc2C2=NC(CCC(=O)NCc3ccccc3OC)C(=O)N12 (stereo not drawn) | 0% (active)
54 | Cc1ccc2oc(=O)c3cnn(CC(=O)N4CCN(c5ccccc5)CC4)c3c2c1 | 123%
55 | CCNC(=O)c1cc2n(n1)CCCN(Cc1ccc(C)cc1)C2=O | 49%
56 | CCCOc1ccc(OC(=O)c2c(-c3ccccc3Cl)noc2C)cc1 | 84%
57 | N#Cc1ccc(NC(=O)CNCC2CCCCC2)cc1 | 100%
58 | CCCSc1nc2sc3c(c2c(=O)n1-c1cccc(Br)c1)CC(C)(C)OC3 | 61%
59 | Cc1c(C(=O)Nc2ccccc2)sc2nc(-c3cc4ccccc4oc3=O)[nH]c(=O)c12 | 66%
60 | CN(C)c1ccc(CNC(=O)C2COc3ccccc3C2)cc1 (stereo not drawn) | 32% (active)
61 | Cc1ccc(Cl)cc1N1CCN(C(c2ccc(F)cc2)c2nnc(-c3ccccc3)o2)CC1 (stereo not drawn) | 55%
62 | O=C(CSc1nccn1-c1ccc(F)cc1)Nc1ccc(OC(F)(F)F)cc1 | 78%
63 | COCCn1c(=NC(=O)c2ccc3c(c2)OCCO3)sc2cc(C(=O)OC)ccc21 | 86%
64 | COc1ccc(N2CCN(C(=O)c3cn(C)c4ccc(S(=O)(=O)N(C)C5CCCCC5)cc4c3=O)CC2)cc1 | 93%
65 | O=C(CSc1nc2ccccc2n1Cc1ccc(F)c(Cl)c1)N1CCN(c2ccc(F)cc2)CC1 | 61%
66 | CCOc1ccccc1NC(=O)c1c(NC(=O)Cc2ccccc2)sc2c1CCCC2 | 81%
67 | COc1ccc(-c2cc(C)no2)cc1S(=O)(=O)N1CCc2ccccc21 | 67%
68 | CCOC(=O)c1c(NC(=O)C(C)Oc2ccc(Cl)c(C)c2)sc2c1CCCC2 (stereo not drawn) | 42% (active)
69 | Cc1ccc(N2CC(c3nc4ccccc4n3CCC3CCCCC3)CC2=O)cc1 (stereo not drawn) | 64%
70 | COC(=O)c1ccc(NC(=O)CN(Cc2ccccc2)S(=O)(=O)c2ccc(Cl)cc2)cc1 | 40% (active)
71 | O=C(Nc1ccc(Br)cc1)c1cccc(C(=O)Nc2ccc(Br)cc2)c1 | 72%
72 | Cc1ccc(N2CC(c3nnc(NC(=O)c4ccco4)s3)CC2=O)cc1Cl (stereo not drawn) | 77%

Row | Compound | survival
73 | CCNC(=O)C1CCCN(c2ncnc3onc(C)c23)C1 (stereo not drawn) | 101%
74 | COc1cccc(NC(=O)N(Cc2c[nH]c3ccccc23)C2CCCCC2)c1 | 65%
75 | COC(=O)c1ccc(CSc2nc3c([nH]c4ccccc43)c(=O)n2-c2cc(C)cc(C)c2)o1 | 8% (active)
76 | Cc1ccc(-n2ncc(C(=O)NCc3ccccc3C)c2-n2cccc2)cc1 | 74%
77 | Cc1ccc(S(=O)(=O)Cn2nnnc2CN2CCC(Cc3ccccc3)CC2)cc1 | 100%
78 | COc1ccc(Cl)cc1NC(=O)c1cnc(N2CCCCC2)c2ccccc12 | 78%
79 | COc1ccc(NC(=O)CSCc2cc(=O)c3cc(C)ccc3[nH]2)cc1 | 68%
80 | CCOc1ccc(OCC)c(NC(=O)c2ccc(-c3ccccc3)s2)c1 | 27% (active)
81 | CCNC(=O)c1c(NC(=O)c2nc(S(=O)(=O)CC)ncc2Cl)sc2c1CCCC2 | 34% (active)
82 | COc1cccc(NC(=O)CC2Nc3cc(C)c(C)cc3NC2=O)c1 (stereo not drawn) | 89%
83 | COc1ccc(S(=O)(=O)N2CCCN(CC(=O)Nc3ccc(OC)cc3OC)CC2)cc1 | 72%
84 | CCOc1ccc(CCNS(=O)(=O)c2c(C)nc3sc(C)cn3c2=O)cc1OCC | 58%
85 | CCOC(=O)c1cc(-c2ccc(OC)c(S(=O)(=O)NC3CCCCC3)c2)on1 | 89%
86 | CCC(Oc1ccccc1)C(=O)Nc1ccc(OCc2cc(=O)n3ccc(C)cc3n2)cc1 (stereo not drawn) | 91%
87 | CCCCN(c1ccccc1)c1ncnc2c1cnn2-c1ccc(Cl)cc1 | 87%
88 | CCCOC(=O)c1c(NC(=O)C2c3ccccc3Oc3ccccc32)sc2c1CCC(C)C2 (stereo not drawn) | 82%
89 | O=C(Cn1nc(-c2ccccc2)c2c(c1=O)CCCC2)Nc1ccc(F)c(Cl)c1 | 23% (active)
90 | CC(=O)Nc1ccc(NC(=O)c2cc(CN3CCCC3)on2)cc1 | 96%
91 | CCc1ccc(S(=O)(=O)NCc2ccc3c(c2)CCN3C(=O)c2ccc(C)cc2)cc1 | 71%
92 | Cc1ccc(S(=O)Cc2ccc(C(=O)NC3CCCCCC3)o2)cc1 (stereo not drawn) | 121%
93 | COc1cc(O)ccc1C1CC(=O)Nc2c1c(=O)nc(SCc1ccccc1C)n2C (stereo not drawn) | 93%
